According to PubChem BioAssay (NCATS):
Records with an inconclusive call do not appear. Where a call stands in place of a potency, no number is given. Calls of active or inactive are those of the source. Calls follow the shape of the dose curve; as a rule, active = well fitted inhibition curve with a large enough effect; inconclusive = small, poorly fitted or top-dose-only effect; inactive = flat fitted curve, though single readings scatter.
Potency is read from the fitted curve at half-maximal effect.

These compounds were tested against Dual specificity protein kinase CLK4 (Homo sapiens) (UniProt Q9HAZ1) (assay: qHTS Assay for Inhibitors of CDC-like Kinase 4 (ADP-Glo Assay) (AID 1771; also: nearly all actives have a fitted effect of over 70% in size)). Settings: recombinant CLK4, ADP-Glo luminescence; series mostly up to 80 µM.
Chain of Dual specificity protein kinase CLK4 (Homo sapiens) (Q9HAZ1 whole entry, looked up): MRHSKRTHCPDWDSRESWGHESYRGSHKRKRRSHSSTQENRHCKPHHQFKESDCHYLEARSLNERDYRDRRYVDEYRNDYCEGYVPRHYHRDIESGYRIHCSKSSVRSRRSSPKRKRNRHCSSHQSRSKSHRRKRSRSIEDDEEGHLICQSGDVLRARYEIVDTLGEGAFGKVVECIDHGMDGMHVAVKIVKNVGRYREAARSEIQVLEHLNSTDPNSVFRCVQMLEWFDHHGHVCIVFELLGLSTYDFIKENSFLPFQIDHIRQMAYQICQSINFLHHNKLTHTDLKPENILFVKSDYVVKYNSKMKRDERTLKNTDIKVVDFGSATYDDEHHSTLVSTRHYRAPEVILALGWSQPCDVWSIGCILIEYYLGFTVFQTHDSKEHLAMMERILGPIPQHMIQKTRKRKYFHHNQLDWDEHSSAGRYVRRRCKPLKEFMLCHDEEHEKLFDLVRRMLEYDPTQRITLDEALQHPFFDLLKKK
Experimental: NIH Molecular Libraries Probe Production Centers Network [MLPCN] NIH Chemical Genomics Center [NCGC] MLPCN Grant: 1R03MH084827-01 Assay Submitter (PI): Tom Misteli NCGC Assay Overview: Clk4 (Invitrogen, cat# PV3839) was assayed using ATP and the RS repeat peptide (AnaSpec cat # 61722) as substrates. In the assay, the ADP levels were detected using Promega ADP-Glo technology wherein the remaining ATP from the kinase reaction is first depleted with an ATPase reagent followed by a reagent that contains and enzyme which converts the ADP produced to ATP as well as Ultra-Glo luciferase and D-luciferin which generates a bioluminescence signal from the ATP. The positive control for the assay was TG003 (Sigma-Aldrich, cat# 300801-52-9) which has been described as an inhibitor of Clk 4[1].
NCGC Assay Protocol Summary: Two uL/well of substrate-buffer solution (100 uM RS peptide, 1 uM ATP, 1x ADP-Glo Buffer A, 2 mM MgCl2, 0.5 mM EGTA, 2.5 mM DTT, 0.01% Triton X-100, final concentrations) was dispensed into 1536-well plates (Greiner, solid white, medium binding assay plates) with the Aurora Discovery BioRAPTR Flying Reagent Dispenser (FRD; Beckton-Dickenson). Twenty-three nanoliter of compound and control solutions were transferred to the assay plate using a Kalypsys pin-tool followed by 0.5 uL/well Clk4-buffer solution (25 nM Clk4, 1x ADP-Glo Buffer A, 2 mM MgCl2, 0.5 mM EGTA, 2.5 mM DTT, 0.01% Triton X-100 final concentration) dispensing for a total kinase reaction volume of 2.5 uL/ well. After 1 hr of room-temperature incubation, 2.5 uL ADP-Glo reagent was added and incubated at room temperature for 45 min to stop the kinetic reaction and degrade residual ATP. The ADP product was then converted to ATP by adding 5 uL per well of ADP-Glo Reagent II to yield a total assay volume of 10 uL/ well. Luminescence was detected after 30 min room temperature incubation with the Perkin Elmer Viewlux.
`CN1CCN(c2ncc3nc(CCc4ccccc4)c(=O)n(CCc4ccccc4)c3n2)CC1` was tested, and the Potency was “inactive”.
With `COc1ccccc1-c1nc(Nc2ccncc2)c2ccccc2n1` the Potency was 12.6 µM (active).
For `Cc1nc2cnc(OCc3ccccc3)nc2n(CCc2ccccc2)c1=O`, the Potency was “inactive”.
With `COc1ccc2[nH]cc(CCNc3ncncc3-c3ccccc3Cl)c2c1` the Potency was 10 µM (active).
With `Cn1cc(-c2nc3cnc(N4CCNCC4)nc3n(C3CC3)c2=O)c2ccccc21` the Potency was “inactive”.
For `CN1CCN(c2ncc3nc(-c4cccs4)c(=O)n(CCc4ccccc4)c3n2)CC1`, the Potency was “inactive”.
In the case of `CN1CCN(c2ncc3nc(-c4cccc(C#N)c4)c(=O)n(CCc4ccccc4)c3n2)CC1`, the Potency is reported as “inactive”.
In the case of `c1cn(-c2ncnc3ccc(-c4ccoc4)cc23)cn1`, the Potency is reported as 0.199 µM (active).
`Clc1ccccc1-c1nc(-n2ccnc2)c2ccccc2n1` was tested, and the Potency was 2.24 µM (active).
`O=c1c(-c2cccc(F)c2)nc2cncnc2n1Cc1ccc(F)cc1` was tested, and the Potency was “inactive”.
`COc1ccccc1CNc1ncnc2ccc(-c3cccc(NS(C)(=O)=O)c3)cc12` was tested, and the Potency was 14.1 µM (active).
`CS(=O)(=O)Nc1cccc(-c2nc(Nc3ccncc3)c3ccccc3n2)c1` was tested, and the Potency was 10 µM (active).
In the case of `CN(C)c1ncc2nc(CCc3ccccc3)c(=O)n(CCc3ccccc3)c2n1`, the Potency is reported as “inactive”.
`COCCn1c(=O)c(-c2ccc(F)cc2)nc2cnc(Oc3ccccc3)nc21` was tested, and the Potency was “inactive”.
In the case of `COc1ccccc1-c1nc(NC2CC2)c2ccccc2n1`, the Potency is reported as 14.1 µM (active).
For `COc1cccc(Nc2ncc3ncc(=O)n(Cc4ccc(F)cc4)c3n2)c1`, the Potency was 2.51 µM (active).
For `CN1CCN(c2ncc3nc(-c4cn(C)c5ccccc45)c(=O)n(CCC#N)c3n2)CC1`, the Potency was “inactive”.
`c1ccc2c(NCCN3CCOCC3)nc(-c3ccoc3)nc2c1` was tested, and the Potency was “inactive”.
In the case of `Cn1cc(-c2nc3cnc(N4CCNCC4)nc3n(CCc3ccccc3)c2=O)c2ccccc21`, the Potency is reported as “inactive”.
For `COc1ccc2[nH]cc(CCNc3ncncc3-c3ccc4c(c3)OCO4)c2c1`, the Potency was 7.08 µM (active).
For `COc1ccc(-c2nc3cnc(N4CCOCC4)nc3n(-c3ccc(OC)cc3)c2=O)cc1`, the Potency was “inactive”.
With `N#Cc1ccccc1-c1ccc2ncnc(NCc3cccnc3)c2c1` the Potency was 5.01 µM (active).
For `c1ccc(Nc2nc(-c3cccnc3)nc3ccccc23)cc1`, the Potency was 3.55 µM (active).
`COc1ccc(CNc2cc(-c3cccc(NS(C)(=O)=O)c3)ncn2)c(OC)c1` was tested, and the Potency was “inactive”.
In the case of `c1cncc(CNc2nc(-c3cccnc3)nc3ccccc23)c1`, the Potency is reported as 12.6 µM (active).
With `COc1ccc2[nH]cc(CCNc3ncnc4ccc(-c5cccc(C#N)c5)cc34)c2c1` the Potency was 15.8 µM (active).
In the case of `COc1cccc(-c2nc(N(C)C)c3ccccc3n2)c1`, the Potency is reported as 7.08 µM (active).
`CN(C)C(=O)c1ccc(-c2nc(Nc3ccccc3)c3ccccc3n2)cc1` was tested, and the Potency was 28.2 µM (active).
In the case of `COc1ccc2[nH]cc(CCNc3cc(-c4cccc(C#N)c4)ncn3)c2c1`, the Potency is reported as 31.6 µM (active).
With `CCNc1ncc2ncc(=O)n(Cc3cccc(OC)c3)c2n1` the Potency was 3.16 µM (active).
In the case of `COc1ccccc1CNc1nc(-c2ccoc2)nc2ccccc12`, the Potency is reported as “inactive”.
For `COc1ccc(-c2nc3cnc(N4CCN(C)CC4)nc3n(CCc3ccccc3)c2=O)cc1`, the Potency was “inactive”.
For `COCCn1c(=O)c(-c2ccccc2)nc2cnc(Oc3cccc(Cl)c3)nc21`, the Potency was “inactive”.
For `COc1ccccc1-c1nccc(N2CCN(C)CC2)n1`, the Potency was “inactive”.
`COc1ccc(-c2nc3cnc(Oc4cccc(Cl)c4)nc3n(C[C@H]3CCCO3)c2=O)cc1` was tested, and the Potency was “inactive”.
With `Cc1cnc(CNc2ncnc3ccc(-c4ccccc4Cl)cc23)cn1` the Potency was 14.1 µM (active).
In the case of `COCCn1c(=O)c(-c2cccs2)nc2cnc(N3CCNCC3)nc21`, the Potency is reported as “inactive”.
`COc1ccccc1CNc1ncncc1-c1ccccc1C(F)(F)F` was tested, and the Potency was “inactive”.
For `Cn1c(=O)c(-c2ccc(Cl)cc2)nc2cncnc21`, the Potency was “inactive”.
With `COc1ccc2[nH]cc(CCNc3ncncc3-c3ccoc3)c2c1` the Potency was 15.8 µM (active).
